The nature of assay [1]: reducers of endogenous Her2 protein level, primary screen, SKBR3 breast tumor cells, AlphaScreen, ATP viability (AID 461;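 active = Her2 level under about 52% in both replicate screens, with viability over 70% of control, limit read from the data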;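 for Her2 level: lower value means less Her2 protein in the cells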;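 for viability: percent of carrier control wells set as 100% viability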). The following applies: 18-24 h, measured here: SKBR3 viability, ATP luminescence, at 10 µM. (In general: Alpha assays give light when donor and acceptor beads are brought close together.)
For assay [2], the target named is Receptor tyrosine-protein kinase erbB-2 (Homo sapiens) (UniProt P04626). The description is as above. The following applies: 18-24 h, at 10 µM, stronger effect = lower value.
A short description of assay [3]: SK-BR-3 cell growth inhibitors, pilot screen, 24 h, human (AID 572;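 active = viability at or below 10% of carrier control in both of two separate runs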;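 note: compound exposure lasted between 18 and 24 h rather than exactly 24 h; 100% = carrier-treated control wells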). Conditions: SK-BR-3 viability, CellTiter-Glo luminescence, at 10 µM, stronger effect = lower value. In general terms: Cellular ATP, detected with luciferase, serves as a proxy for viable cell number.
Assay [4] in a line: HUVEC growth inhibition – cell-based, human, primary screen (AID 575;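 active = viability at or below 30% in both replicate assays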;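 note: 100% = median of untreated cell wells with 0.1% DMSO on each plate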). The following applies: HUVEC proliferation, CellTiter-Glo luminescence, 72 h; at 10 µM; stronger effect = lower value.
Assay [5] is described as follows: growth inhibitors of H69AR lung tumor, primary screen, human, duplicate replicates (AID 580;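 active = viability at or under a set limit in both replicates, limit being median viability minus 3 SD, cut at about 48% in these data, passing the limit was not always enough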;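 note: 100% = mean luminescence of untreated wells and 0% = no signal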). The following applies: H69AR lung tumor cells viability, ATP luminescence, 72 h; at 10 µM; stronger effect = lower value.
A short description of assay [6]: reversal of MRP1-mediated doxorubicin resistance, pilot screen, H69AR cells, doxorubicin co-treatment (AID 601;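 active = viability loss from added drug above about 55%, and viability with drug at most 40%, in both replicates, limit read from the data, passing the limit was not always enough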). Conditions: CellTiter-Glo, 72 h, at 10 µM; for differential viability (reversal): stronger effect = higher value.
Assay [7] is described as follows: 384-well plate pilot, post-Golgi transport modulator project, inhibition of yeast transport mutant growth (AID 636; in the data active = inhibition above about 31%). Conditions: absorbance 615 nm, about 18 h, stronger effect = higher value.
Assay [8] in a line: growth suppression of yeast trafficking mutant, preliminary HTS, modulators of trafficking downstream of Golgi apparatus project, 1536-format plate, OD 615 nm (AID 637; in the data active = inhibition above about 30%). The following applies: yeast transport mutant growth, absorbance 615 nm, 18 h; stronger effect = higher value.
Assay [9] is described as follows: OD615 S. cerevisiae growth inhibition, permissive medium, pilot counter-assay, permissive growth control for S. cerevisiae lifespan shortening project (AID 705;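 active = growth inhibition above 25% in both replicates, a cutoff set 3 SD above the mean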). The following applies: OD615, 24 h, at 10 µM, stronger effect = higher value.
A short description of assay [10]: Restrictive medium S. cerevisiae growth inhibition, OD615, pilot screen of yeast lifespan reduction project, restrictive growth control (AID 706;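 active = growth inhibition above a set limit, 3 SD over mean compound inhibition, in both replicates, cut at about 43% in these data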;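 note: modified DeaD lifespan yeast strain shifted to restrictive glucose medium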). The following applies: OD615, 48 h, at 10 µM, stronger effect = higher value.
Assay [11] is described as follows: viability gain of MRP-1-high H69AR cells under doxorubicin, pilot screen, MRP-1 activator project, CellTiter-Glo, duplicate (AID 807;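 active = viability increase at or above a cutoff of the median across tested compounds plus 3 SD, cut at about 8.5% in these data, passing the limit was not always enough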;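 note: compound pretreatment 18-22 h then 72 h combined with doxorubicin; 0% = doxorubicin alone and 100% = vehicle without doxorubicin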). The following applies: H69AR viability with doxorubicin, CellTiter-Glo luminescence; at 10 µM; stronger effect = higher value.
The nature of assay [12]: growth suppression of beta-catenin knockout HCT116, pilot screen, human colon tumor cells (AID 823;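 active = cell viability at or below a set limit in both duplicate runs, the limit being the all-compound median minus 4 SD, cut at about 23% in these data, passing the limit was not always enough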;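 note: 0% = wells killed by 20 µM Hyamine and 100% = untreated DMSO cell wells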). The following applies: CellTiter-Glo, 60 h, at 10 µM, stronger effect = lower value.
The nature of assay [13]: growth suppression of PTEN-deleted HCT116, pilot screen, cell-based, HCT116 clonal line, CellTiter-Glo (AID 824;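 active = viability at or below 27.92% in each of two runs, the all-compound median minus 4 SD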;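 note: 0% = 20 µM Hyamine control and 100% = vehicle cell control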). The following applies: 60 h, at 10 µM, stronger effect = lower value.
A short description of assay [14]: inhibitors of the yeast RAM network, pilot screen, dse1pr::URA3 reporter, 5-FOA selection (AID 869;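 active = inhibition over a set limit, the all-compound mean plus 3 SD, in both replicate runs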;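 note: 0% = DMSO wells with no growth and 100% = 10 µM 1-NA-PP1 with full growth; RAM network block rescues cells from 5-FOA so hits raise OD615 growth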). The following applies: S. cerevisiae dse1pr::URA3 5-FOA growth, OD615, 2 d; at 10 µM; stronger effect = higher value; strain carries analog-sensitive mutant Cbk1 kinase.
Assay [15] is described as follows: RAM signaling pathway blockade in yeast – S. cerevisiae, Pdr1DBD-CYC8 efflux-inhibited sensitized strain, primary screen (AID 1298).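 Note: 0% = DMSO untreated cells without growth and 100% = 10 µM 1-NA-PP1 full growth; higher means more yeast growth rescued from 5-FOA killing.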 The following applies: S. cerevisiae cbk1-as DSE1-URA3 strain, 5-FOA growth OD615, 2 d; at 50 µM; stronger effect = higher value.
Where [16] appears, read: H69AR cells + 2 uM doxorubicin, measured here: viability with 2 uM doxorubicin, stronger effect = lower value.
Setting [17] is: H69AR cells, compound alone cytotoxicity.

Results on nine compounds are retold here after PubChem BioAssay.

Results filed as inconclusive are left out. The source made the active and inactive calls.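 Rule for the calls, unless noted: active = RAM network inhibition above 8.4% in each of two replicates, 3 SD over the compound average; inconclusive = above 8.4% inhibition in only one replicate; inactive = 8.4% inhibition or less in each replicate.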

Chain of Receptor tyrosine-protein kinase erbB-2 (Homo sapiens) (P04626 whole entry, looked up): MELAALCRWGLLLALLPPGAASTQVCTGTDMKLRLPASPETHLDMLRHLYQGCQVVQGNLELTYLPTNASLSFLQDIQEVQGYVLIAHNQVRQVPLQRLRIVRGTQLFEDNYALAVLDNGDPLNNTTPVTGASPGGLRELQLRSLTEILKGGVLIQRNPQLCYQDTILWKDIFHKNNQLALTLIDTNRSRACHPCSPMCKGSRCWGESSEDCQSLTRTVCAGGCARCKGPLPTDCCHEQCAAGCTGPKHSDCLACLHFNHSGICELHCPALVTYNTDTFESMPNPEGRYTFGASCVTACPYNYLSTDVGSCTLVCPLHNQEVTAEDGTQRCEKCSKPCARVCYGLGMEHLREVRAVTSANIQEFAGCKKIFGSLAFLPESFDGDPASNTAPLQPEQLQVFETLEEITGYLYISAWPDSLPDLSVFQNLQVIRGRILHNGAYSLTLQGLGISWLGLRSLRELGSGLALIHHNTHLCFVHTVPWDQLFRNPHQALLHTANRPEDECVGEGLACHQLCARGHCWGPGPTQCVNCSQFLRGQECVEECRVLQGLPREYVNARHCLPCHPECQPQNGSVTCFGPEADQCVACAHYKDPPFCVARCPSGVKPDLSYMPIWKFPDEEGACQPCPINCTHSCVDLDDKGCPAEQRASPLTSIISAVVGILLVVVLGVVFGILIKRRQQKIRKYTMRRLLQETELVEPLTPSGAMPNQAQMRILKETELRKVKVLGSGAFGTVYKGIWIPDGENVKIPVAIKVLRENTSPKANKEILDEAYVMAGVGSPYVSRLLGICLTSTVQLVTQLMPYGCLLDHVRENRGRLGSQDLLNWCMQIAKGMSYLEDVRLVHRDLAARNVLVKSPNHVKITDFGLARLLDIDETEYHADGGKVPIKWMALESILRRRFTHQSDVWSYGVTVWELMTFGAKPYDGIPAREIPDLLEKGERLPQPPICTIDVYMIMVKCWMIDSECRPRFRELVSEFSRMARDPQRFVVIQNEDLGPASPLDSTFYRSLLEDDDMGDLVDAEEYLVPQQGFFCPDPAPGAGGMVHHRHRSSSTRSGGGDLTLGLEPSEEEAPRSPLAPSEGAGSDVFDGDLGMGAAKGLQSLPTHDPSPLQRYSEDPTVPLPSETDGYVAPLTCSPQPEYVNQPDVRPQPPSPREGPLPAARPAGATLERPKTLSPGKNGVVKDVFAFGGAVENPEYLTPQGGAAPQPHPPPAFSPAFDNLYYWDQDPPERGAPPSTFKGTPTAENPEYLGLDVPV

As usually defined, the viability is a read-out of living cells in per cent, often relative to untreated cells. By inhibition is commonly meant the change of the read-out against control, counted positive when it falls. For `COC(=O)c1cn(NC(=O)C2CCCO2)c(=O)c2ccccc12` (stereo not drawn), the viability in assay [1] is 109%; in assay [3], 109% (inactive); in [4] it was 93.7% (inactive); in [5], 96.6% (inactive); in [6] (setting [16]), 91.8%; in assay [6] (setting [17]), 96.6%. Besides, the results for the viability in [12] and in assay [13] were 91.2% (inactive) and 98.8% (inactive), respectively. Further, the Her2 level in [2] is 76% (inactive). Also, the differential viability (reversal) in assay [6] (H69AR cells + 2 uM doxorubicin) was 4.83% (inactive). Besides, the inhibition is -6.35% (inactive) in assay [7], -0.49% (inactive) in assay [8] and 1.48% (inactive) in assay [14]. In addition, the growth inhibition is -21.3% (inactive) in assay [9] and -23.6% (inactive) in assay [10]. Also, the viability increase in [11] was -0.57% (inactive). In addition, the RAM network inhibition in assay [15] is 3% (inactive).
With `O=c1c(-c2ccccc2)coc2c(CN3CCOCC3)c(O)ccc12`, the viability is 110% in assay [1]; 110% (inactive) in [3]; 96.4% (inactive) in assay [4]; 99% (inactive) in [5]; 100% in [6] (setting [16]); 99% in assay [6] (setting [17]). Further, the figures for the viability in assay [12] and in [13] were 91.7% (inactive) and 99.7% (inactive), respectively. Moreover, in [2], the Her2 level was 105% (inactive). The differential viability (reversal) in assay [6] (H69AR cells + 2 uM doxorubicin) was -1.39% (inactive). Further, the inhibition was 0.95% (inactive) in [7], -7.87% (inactive) in assay [8] and 0.58% (inactive) in [14]. In addition, the growth inhibition is -9.23% (inactive) in assay [9] and 4.11% (inactive) in [10]. Besides, the viability increase in assay [11] is -4.13% (inactive). Further, in [15], the RAM network inhibition is -0.61% (inactive).
In the case of `CCOc1ccccc1NC(=O)CC1Nc2cc(C)c(C)cc2NC1=O` (stereo not drawn), the viability in assay [1] is 80.5%; in [3], 80.5% (inactive); in [4], 68.7% (inactive); in [5], 59.2% (inactive); in [6] (setting [16]), 85%; in [6] (setting [17]) it was 59.2%. Moreover, the viability in assay [12] was 77.5% (inactive); in assay [13], 77.8% (inactive). Further, the Her2 level in assay [2] was 82% (inactive). Besides, the differential viability (reversal) in [6] (H69AR cells + 2 uM doxorubicin) is -25.8% (inactive). Besides, the inhibition was -1.67% (inactive) in assay [7], -5.5% (inactive) in [8] and 0.04% (inactive) in assay [14]. The values for the growth inhibition in assay [9] and in [10] were -16.7% (inactive) and -12.1% (inactive), respectively. In [11], the viability increase was -5.9% (inactive). Besides, the RAM network inhibition in [15] was 5.85% (inactive).
With `CCCCn1c(CN2CCN(c3ccc(F)cc3)CC2)nc2c1c(=O)n(C)c(=O)n2C`, the viability in assay [1] is 98%; in assay [3], 98% (inactive); in assay [4], 66.9% (inactive); in assay [5], 95.5% (inactive); in [6] (setting [16]) it was 99.3%; in [6] (setting [17]), 95.5%. For the same compound, the viability in assay [12] is 80.3% (inactive); in [13], 85.8% (inactive). In [2], the Her2 level is 93% (inactive). Further, the differential viability (reversal) in assay [6] (H69AR cells + 2 uM doxorubicin) was -3.86% (inactive). Besides, the inhibition is -3.33% (inactive) in [7], -5.74% (inactive) in assay [8] and 1.07% (inactive) in assay [14]. For the same compound, the growth inhibition was -8.42% (inactive) in assay [9] and -1.05% (inactive) in assay [10]. Further, the viability increase in [11] was -0.4% (inactive). For the same compound, the RAM network inhibition in assay [15] is 3.49% (inactive).
With `COc1ccc(C(C)N2CC34C=CC(O3)C(C(=O)OCC(C)C)C4C2=O)cc1` (stereo not drawn), the viability in assay [1] is 103%; in assay [3], 103% (inactive); in assay [4], 97.2% (inactive); in assay [5], 85.1% (inactive); in assay [6] (setting [16]), 81.9%; in assay [6] (setting [17]), 85.1%. Besides, the viability is 103% (inactive) in [12] and 88.5% (inactive) in assay [13]. Further, the Her2 level in assay [2] is 89.5% (inactive). Moreover, the differential viability (reversal) in assay [6] (H69AR cells + 2 uM doxorubicin) is 3.22% (inactive). The inhibition was -4.27% (inactive) in assay [7], -2.33% (inactive) in assay [8] and 1.82% (inactive) in assay [14]. Moreover, the values for the growth inhibition in [9] and in assay [10] were -0.88% (inactive) and -7.06% (inactive), respectively. Moreover, the viability increase in [11] was -2.51% (inactive). Further, in assay [15], the RAM network inhibition is 4.69% (inactive).
On to `COc1cccc(C2C(C(N)=O)=C(C)Nc3nc(CCCO)nn32)c1OC` (stereo not drawn), for which the viability in assay [1] was 102%; in assay [3] it was 102% (inactive); in assay [4], 93.8% (inactive); in assay [5] it was 96.4% (inactive); in [6] (setting [16]) it was 97.5%; in assay [6] (setting [17]), 96.4%. Moreover, the viability in assay [12] was 105% (inactive); in [13], 104% (inactive). Further, the Her2 level in [2] is 103% (inactive). The differential viability (reversal) in assay [6] (H69AR cells + 2 uM doxorubicin) was -1.08% (inactive). Further, the inhibition is 0.93% (inactive) in [7], -3.67% (inactive) in assay [8] and 0.085% (inactive) in assay [14]. Also, the growth inhibition in assay [9] was -8.7% (inactive); in assay [10] it was 14.1% (inactive). Moreover, in assay [11], the viability increase was -0.88% (inactive). Also, the RAM network inhibition in assay [15] is 0.27% (inactive).
On to `Cc1cccc(-n2nc3c(c2NC(=O)CCC2CCCCC2)CS(=O)C3)c1C` (stereo not drawn), for which the viability in assay [1] is 95%; in [3], 95% (inactive); in [4] it was 86.3% (inactive); in assay [5] it was 90.9% (inactive); in assay [6] (setting [16]), 89.3%; in [6] (setting [17]), 90.9%. For the same compound, the viability is 91.8% (inactive) in [12] and 92.1% (inactive) in assay [13]. Besides, the Her2 level in assay [2] is 94.5% (inactive). The differential viability (reversal) in assay [6] (H69AR cells + 2 uM doxorubicin) is 1.55% (inactive). Further, the inhibition in assay [7] is -4.13% (inactive); in assay [8], 1.33% (inactive); in assay [14] it was 1.02% (inactive). Besides, the growth inhibition in [9] is -8.41% (inactive); in assay [10] it was 1.94% (inactive). Also, the viability increase in assay [11] is -1.85% (inactive). In addition, the RAM network inhibition in assay [15] was 1.36% (inactive).
As for `CCOc1ccccc1C1C(C(=O)Nc2ccc(OC)cc2)=C(C)Nc2nc(CCCO)nn21` (stereo not drawn), the viability in assay [1] is 87.5%; in assay [3], 87.5% (inactive); in assay [4] it was 84.4% (inactive); in [5] it was 91.3% (inactive); in assay [6] (setting [16]), 82.6%; in assay [6] (setting [17]), 91.3%. Also, the viability in assay [12] was 109% (inactive); in assay [13], 98.7% (inactive). The Her2 level in assay [2] is 89.5% (inactive). The differential viability (reversal) in assay [6] (H69AR cells + 2 uM doxorubicin) is 8.7% (inactive). In addition, the inhibition is -0.4% (inactive) in [7], -2.17% (inactive) in assay [8] and 0.865% (inactive) in assay [14]. In addition, the figures for the growth inhibition in [9] and in assay [10] were -9.82% (inactive) and -7.01% (inactive), respectively. The viability increase in [11] is -0.17% (inactive). For the same compound, in assay [15], the RAM network inhibition was 1.36% (inactive).
As for `COC(=O)C(C)Sc1nc2c(c(=O)n1-c1ccccc1)SCC2` (stereo not drawn), the viability was 102% in assay [1]; 102% (inactive) in assay [3]; 84.3% (inactive) in [4]; 94.9% (inactive) in assay [5]; 107% in assay [6] (setting [16]); 94.9% in assay [6] (setting [17]). The viability was 87.1% (inactive) in assay [12] and 90.8% (inactive) in [13]. Further, in assay [2], the Her2 level was 77.5% (inactive). In assay [6] (H69AR cells + 2 uM doxorubicin), the differential viability (reversal) is -12.1% (inactive). The values for the inhibition in assay [7], in assay [8] and in [14] were -6.99% (inactive), -4.44% (inactive) and 1.94% (inactive), respectively. Also, the growth inhibition in [9] is -12.1% (inactive); in [10], -4.13% (inactive). The viability increase in assay [11] is -1.78% (inactive). Moreover, the RAM network inhibition in [15] is 4.56% (inactive).
